Experimental data reported in ChEMBL document CHEMBL3988442, “University of Dundee, Small-Polar-MMV Screening Library” (2021).
About 13,000 (27%) of roughly 48,000 compounds showed an effect of 50% or more. The list shows a part of the results.

Each compound was assayed on Wolbachia pipientis (assay: Anti-Wolbachia Cell-Based Screen). Details: 5 µM.
Assay type: functional
Design: scale not given: in the data most compounds retested in dose-response had high values

Compound	Percent Effect [%]
O=C1[C@@H]2CCN(CC3CC3)C[C@@H]2OCCN1c1cccnc1	-19.89
Cc1ccc(N2C[C@H]3CCN(Cc4ccncc4)C[C@H]3C2)nn1.O=C(O)C(F)(F)F	106.9
CN1CCC2(COCc3cnc(-c4ccccc4)nc32)C1.O=C(O)C(F)(F)F (stereo unspecified)	9.461
COC(=O)CCC(=O)NC(C)Cc1ccccc1Br (stereo unspecified)	5.861
CC(C)NC(=O)N1CCOC2(CNC2)C1	2.797
CCC1CCCCN1CCc1ccncc1 (stereo unspecified)	-22.38
Cc1noc(C)c1CNCc1ccccc1N(C)C1CCN(C)CC1	3.422
COCCN1CCC12CCN(C(=O)Cc1cccs1)C2.O=C(O)C(F)(F)F (stereo unspecified)	10.38
O=C(O)C(F)(F)F.O=C(O)C(F)(F)F.c1cnc(N2CCO[C@H]3CN(CC4CCOCC4)C[C@H]32)nc1	110.6
Cc1cnc(N2CCCC3(CCCN3CC(=O)N(C)C)C2)nc1.O=C(O)C(F)(F)F (stereo unspecified)	-1.71
O=C(N[C@H]1CN2CCC1CC2)c1cc(Cn2cnc3ccccc32)[nH]n1	-21.06
Cl.O=C(C1CC1)N1CCOC2(CCNCC2)C1	99.53
CNC(=O)[C@H]1C[C@@H]2CN(c3cc(OC)ncn3)C[C@@H]2N1C(C)C	-9.424
CCn1ccnc1CN1CCNCC1C.Cl.Cl (stereo unspecified)	0.9214
c1ccc(C(Cn2cnnc2)N2CCOCC2)nc1 (stereo unspecified)	9.343
COCCN1CCCC12CCN(c1ncccn1)CC2.O=C(O)C(F)(F)F	-7.716
Cc1nc(CN2CCC3(C2)CN(C(=O)c2conc2C)C3)cs1	97.08
Cn1cc(CN2CCC[C@]3(C[C@@H](Oc4ccccn4)CO3)C2)cn1.O=C(O)C(F)(F)F.O=C(O)C(F)(F)F	98.39
Cc1cc(CN2CC[C@H]3OCC[C@@]3(C(=O)N3CCOCC3)C2)no1	107.8
COCCN1CCC12CCN(C(=O)c1ccc(C)nc1)C2.O=C(O)C(F)(F)F (stereo unspecified)	107.4
Fc1cnc(N2CCO[C@H]3CN(CC4CCC4)C[C@H]32)nc1	-20.13
CC(C)=CCN1C[C@H]2CC[C@@H]1CN(C(=O)CSc1ccncc1)C2	19.74
O=C(O)C(F)(F)F.O=C(O)C(F)(F)F.O=C1[C@H]2CN(Cc3ccoc3)C[C@H]2CN1Cc1cccnc1	-13.37
O=C(N1CCCC1)N1C[C@H]2CC[C@@H]1CN(Cc1ccncc1)C2	3.012
Cn1cncc1CN1C[C@@H]2OCCN(c3ncccn3)[C@@H]2C1.O=C(O)C(F)(F)F	-0.0713
Cc1n[nH]c(C)c1CC(=O)N1CCN(C)C2(CCNC(=O)CC2)C1 (stereo unspecified)	2.016
